Screening data from PubChem.
A selection: hits, their analogues and other compounds. The true share with any hit is near 2.4%.
S1P4 antagonist: S1P4 receptor antagonists, primary screen, cell-based. inhibition, % at 4.98 µM. S1P4-expressing cells, antagonist mode, reporter read-out. AID 1510, 2009. 0.26% of 220,000 active. Sphingosine 1-phosphate receptor 4 (Homo sapiens), O95977; in the data active = inhibition above about 29%;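 also: 0% = wells stimulated with agonist and 100% = vehicle wells without agonist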
Insulin prom inh: inhibitors of insulin promoter-driven GFP, primary screen, imaging, TRM-6 cells (human fetal islet line), eGFP reporter, cell count; reporter expression induced with tamoxifen; inhibition, % at 2 µM; 0.9% of 130,000 active; AID 1273, 2008;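 active = inhibition above the mean plus 3 SD, with well images judged a real hit on visual review, cut at about 60% in these data, passing the limit was not always enough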
S1P3 antag-1: S1P3 receptor antagonists, primary screen, cell-based | Sphingosine 1-phosphate receptor 3 (Homo sapiens), Q99500 | CHO S1P3 NFAT-BLA reporter, FRET fluorescence, antagonist mode | inhibition, % at 4.98 µM | 0.27% of 170,000 active | AID 485, 2006;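 active = inhibition above the plate cutoff, the mean inhibition of test wells on that plate plus 3 SD, cut at about 28% in these data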;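 also: cells challenged with S1P at its EC80 of 0.8 µM; blue over green emission ratio from cleaved BLA substrate after 4 h stimulation; 0% = S1P-stimulated wells and 100% = unstimulated DMSO-only wells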
Target sequence (Q99500 whole entry, looked up): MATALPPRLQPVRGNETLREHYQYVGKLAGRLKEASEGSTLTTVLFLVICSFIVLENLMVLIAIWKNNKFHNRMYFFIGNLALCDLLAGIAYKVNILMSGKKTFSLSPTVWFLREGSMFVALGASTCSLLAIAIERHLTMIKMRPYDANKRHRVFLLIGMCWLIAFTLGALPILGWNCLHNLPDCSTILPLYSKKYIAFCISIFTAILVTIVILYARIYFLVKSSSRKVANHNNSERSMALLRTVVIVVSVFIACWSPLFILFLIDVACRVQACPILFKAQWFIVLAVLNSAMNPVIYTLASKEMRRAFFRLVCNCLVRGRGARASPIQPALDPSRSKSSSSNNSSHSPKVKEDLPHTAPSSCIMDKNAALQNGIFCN
S1P4 ag: S1P4 receptor agonists, primary screen, cell-based | Sphingosine 1-phosphate receptor 4 (Homo sapiens), O95977 | S1P4-expressing cell line, agonist reporter assay | activation, % at 4.98 µM | 0.35% of 220,000 active | AID 1509, 2009; in the data active = activation above about 11%;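 also: 0% = DMSO vehicle and 100% = reference agonist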
PGE2 EP2 inh: human EP2 receptor antagonists, primary screen, TR-FRET cAMP, C6 glioma cells | Prostaglandin E2 receptor EP2 subtype (Homo sapiens), P43116 | C6 glioma cells expressing human EP2; cells stimulated with saturating PGE2 | inhibition, % at 25 µM | 0.52% of 260,000 active | AID 1422, 2008;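 active = percent inhibition above 40 after rounding to a whole number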;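 also: rat C6 glioma host cells with rolipram phosphodiesterase inhibitor present; the protocol text gives 20 µM as final concentration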
Target sequence (P43116 whole entry, looked up): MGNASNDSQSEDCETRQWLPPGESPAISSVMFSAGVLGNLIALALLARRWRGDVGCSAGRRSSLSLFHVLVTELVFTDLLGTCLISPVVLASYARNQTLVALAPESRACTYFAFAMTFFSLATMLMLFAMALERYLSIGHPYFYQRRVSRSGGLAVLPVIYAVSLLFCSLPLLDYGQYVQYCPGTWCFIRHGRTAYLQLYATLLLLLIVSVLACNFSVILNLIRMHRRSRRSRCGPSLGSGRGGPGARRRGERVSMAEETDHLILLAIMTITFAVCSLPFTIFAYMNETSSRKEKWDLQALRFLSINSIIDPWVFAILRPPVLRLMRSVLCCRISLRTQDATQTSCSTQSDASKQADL
EP2 mod: EP2 receptor modulators, cAMP readout, primary screen, cell-based, HTRF cAMP, PGE2 stimulation. Prostaglandin E2 receptor EP2 subtype (Homo sapiens), P43116. EP2-expressing cells, cAMP HTRF FRET, PGE2 co-stimulation. induction, % at 25 µM. 0.83% of 260,000 active. AID 940, 2007;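 active = compounds whose cAMP rise, as percent of the full-agonist control response, exceeds 60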;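 also: rat C6 glioma line stably carrying human EP2 under a CMV promoter; the protocol text gives 20 µM as final concentration; 100% = response of wells given 1 µM PGE2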
S1P3 antag-2: S1P3 receptor antagonists, retest, confirmation, cell-based. shares compounds with S1P3 antag-1. CHO S1P3 NFAT-BLA reporter, FRET, antagonist mode. AID 1429, 2008. 30% of 240 active. inhibition, % at 4.98 µM;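 active = inhibition above the hit threshold that was computed for the earlier primary screen, cut at about 30% in these data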;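 also: 0% = S1P-stimulated wells and 100% = unstimulated DMSO-only wells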
EP2 confirm: cAMP induction in EP2, EP4, beta2-AR and parental cells, confirmation, counter-screen for EP2 modulator project, cell-based, five parallel assays, C6 glioma, HEK293; cAMP HTRF induction; plus low (about EC15) PGE2 agonist; shares compounds with EP2 mod; 47% of 1,300 active; calls only at 20 µM (by protocol);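 active = cAMP induction above 50% in the main assay while under 30% in all four parallel counter assays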;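 also: rat C6 glioma cells stably expressing human EP2 receptor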
S1P4 agonist cf: S1P4 receptor agonists, retest, confirmation, cell-based, high throughput. AID 1523, 2009. activation, % at 4.98 µM. 7% of 740 active. S1P4 agonist cell-based reporter assay. shares compounds with S1P4 ag; in the data active = activation above about 12%;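 also: 0% = vehicle and 100% = full reference agonist response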
S1P1 ag: S1P1 receptor agonists, human, counter-screen for S1P4 agonist project, cell-based; shares compounds with S1P4 ag; S1P1 agonist cell-based assay, activation; activation, % at 4.98 µM; 4% of 740 active; in the data active = activation above about 21%;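 also: 0% = vehicle wells and 100% = reference agonist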
S1P4 antag conf: S1P4 receptor antagonists, human, confirmation, cell-based; S1P4-expressing cell line, antagonist mode, reporter read-out; shares compounds with S1P4 antagonist; 71% of 520 active; inhibition, % at 4.98 µM; in the data active = inhibition above about 30%
S1P1 antag: S1P1 receptor antagonists, human, counter-screen for S1P4 antagonist project, cell-based; inhibition, % at 4.98 µM; cell-based S1P1 antagonist counterscreen, inhibition; shares compounds with S1P4 antagonist; AID 1564, 2009; 37% of 520 active; in the data active = inhibition above about 40%;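 also: receptor stimulated with S1P near its EC80; 0% = agonist stimulated wells and 100% = vehicle only wells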
The depositor's hits bear a star; i = inactive; x = no result shown; + = active, no number.

SMILES	S1P4 antagonist	Insulin prom inh	S1P3 antag-1	S1P4 ag	PGE2 EP2 inh	EP2 mod	EP2 confirm	others
CC1CCN(c2nc3c(c(=O)[nH]2)CN(Cc2nc4ccccc4n2C(C)C)CC3)CC1	x	x	x	x	2.4	-7.5	x
Cc1ccc(-c2nnn(CC(=O)N(Cc3cccs3)C(C(=O)NC3CCCC3)c3ccncc3)n2)cc1 (stereo unspecified)	1.5	-85.7	x	-1.2	17.9	72.0*	i
CC12CCC(C(=O)NCc3cccnc3)(OC1=O)C2(C)C (stereo unspecified)	3.8	61.9	-26.8	4.2	15.6	12.6	x
COc1ccccc1-c1nnc2sc(-c3cc4ccccc4o3)nn12	-6.2	x	18.2	1.6	x	77.3*	+
Cc1ccc(C2(O)CCN(CCNC(=O)c3c(F)cccc3F)CC2)cc1	x	x	x	x	5.0	0.2	x
O=C(NC[C@H]1CCCN(C(=O)c2cccnc2)C1)c1cccs1	x	x	x	x	x	-3.7	x
CCCCc1nnc(SCCSc2nnc(CCCC)n2N)n1N	-7.1	-282.9	7.0	-0.7	9.6	81.1*	i
Cc1cc(Br)c2nc3c(c(C(=O)O)c2c1)CCCCC3	-21.6	29.4	-9.9	3.2	19.3	76.9*	i
CC(=O)Nc1ccc(C2=NN(c3ccccc3)C(c3cccs3)C2)cc1 (stereo unspecified)	-10.9	x	6.2	3.1	11.2	75.8*	i
O=C(COC(=O)c1ccc(S(=O)(=O)N2CCCC2)cc1)Nc1ccc(F)cc1F	2.8	x	-9.6	0.0	4.5	87.2*	i
Cc1ccc(C(C2=C(O)CC(C)(C)CC2=O)C2C(=O)CC(C)(C)CC2=O)s1 (stereo unspecified)	13.4	x	x	-1.4	30.4	-8.4	x
O=[N+]([O-])c1ccccc1/C=N/n1c(C2CCCCC2)n[nH]c1=S	-10.6	x	-23.4	1.1	7.4	37.9	x
Cc1ccccc1NC(=O)CSc1nnc2c(n1)[nH]c1ccccc12	x	x	x	x	9.1	-23.8	x
O=C(CSc1nnc2n(Cc3ccccc3)c3ccccc3n12)NC1CCCCC1	x	x	x	x	11.9	-3.1	x
CN1CCC[C@H]1c1cccnc1	x	x	x	x	8.4	18.2	x
O=C(N/N=C/c1ccc(O)cc1)c1cc(C23CC4CC(CC(C4)C2)C3)[nH]n1	12.2	x	31.1*	-0.4	17.6	-22.3	x	S1P3 antag-2=35.2*
Cc1ccc2nc(-c3ccncc3)cc(-c3ccccc3)c2c1	-13.0	-233.3	x	-2.0	2.4	91.8*	+
COCc1nnc(NC(=O)c2cc(OC)cc(OC)c2)s1	x	x	x	x	7.2	-43.4	x
CC1C(c2ccccc2)N(C)C(c2ccccc2)C(C)C1(O)C#Cc1ccccc1 (stereo unspecified)	-12.3	10.3	4.2	40.2*	17.9	65.7*	+
FC(F)(F)c1cc(-c2ccccc2)nc(N2CCOCC2)n1	1.9	2.9	x	3.1	9.6	65.1*	i
Cc1cccc(C(=O)c2cnc3ccccc3c2-c2ccccc2)c1	12.5	-13.0	x	1.2	7.7	90.0*	+
C=C(C)C1Cc2c(C)nn(-c3cccc4ccccc34)c2C1 (stereo unspecified)	-14.6	25.7	x	4.9	4.2	60.1	x
Cc1cc(C(=O)CSc2nc3ccccc3c(=O)n2C)c(C)n1CC1CCCO1 (stereo unspecified)	-28.6	44.4	33.4*	196.0*	7.3	-76.9	x	S1P3 antag-2=36.9*;S1P4 agonist cf=-1.8;S1P1 ag=2.8
O=C(NC(Nc1nc2ccc([N+](=O)[O-])cc2s1)(C(F)(F)F)C(F)(F)F)c1ccccc1Cl	43.4*	x	69.5*	-1.2	5.7	5.9	x	S1P3 antag-2=53.1*;S1P4 antag conf=64.5*;S1P1 antag=-1.8
CC(CC(=O)N1CCN(c2ccc(C(F)(F)F)cn2)CC1)n1ccnc1 (stereo unspecified)	-6.8	x	36.3*	-1.3	6.8	-4.2	x	S1P3 antag-2=-15.3
SMILES	S1P4 antagonist	Insulin prom inh	S1P3 antag-1	S1P4 ag	PGE2 EP2 inh	EP2 mod	EP2 confirm	others
COc1ccc(C2=NN(C(=O)c3cccs3)C(O)(C(F)(F)F)C2)cc1 (stereo unspecified)	8.4	x	16.5	1.2	2.9	97.8*	+
O=S(=O)(c1ccccc1)N(Cc1nc(-c2ccccc2)no1)C1CCCCC1	-19.9	-25.8	21.0	1.8	14.8	82.5*	+
O=C(c1cccnc1)C1CCN(C(=O)c2ccc(Br)s2)CC1	x	x	x	x	4.2	-49.3	x
O=C(/C=C/c1cn(CC(O)CN2CCCCC2)c2ccccc12)c1cccs1 (stereo unspecified)	30.5*	x	31.5*	0.6	2.4	-49.3	x	S1P3 antag-2=8.8;S1P4 antag conf=52.5*;S1P1 antag=45.5*
COc1ccc(Cl)cc1NC(=O)CSc1nc(C(C)(C)C)nc2ccccc12	x	x	x	x	7.0	26.6	x
Cc1cccc(CCNC(=O)C2CCN(S(=O)(=O)c3c(C)noc3C)CC2)c1	-4.8	23.3	x	0.3	3.4	2.7	x
CCOC(=O)C(C)Oc1cccc2c(=O)n(CC(=O)NCCc3ccccc3)ccc12 (stereo unspecified)	-15.9	x	19.2	1.2	9.3	-16.7	x
CCc1nc2cccnc2n1CCNC(=O)Cc1cccs1	x	x	x	x	x	18.6	x
Cc1cc(O)c(C=O)c2c1C(=O)Oc1c(COC(=O)/C=C/C(=O)O)c(O)c(C(=O)O)c(C)c1O2	x	x	x	x	9.5	62.9*	+
O=C(NCCCN1CCC(Cc2ccccc2)CC1)C1CCC(=O)N1C1CCCC1 (stereo unspecified)	-18.4	x	-36.2	-0.4	9.5	-0.7	x
CCCc1nc2ccccc2c(C(=O)OC(C)C(=O)NCc2ccc3c(c2)OCO3)c1CC (stereo unspecified)	-23.2	-6.2	30.7*	-2.5	4.3	7.5	x	S1P3 antag-2=10.7
